For 17 compounds, Potency results are on record in PubChem BioAssay (NCATS).

Inconclusive results are not listed. The source made the active and inactive calls. Calls follow the shape of the dose curve; as a rule, active = well fitted curve in the direction sought with a large enough effect; inconclusive = small, poorly fitted or top-dose-only effect, or another doubt; inactive = no such curve, though single readings can be large; an effect the other way counts as inactive or inconclusive.

A short description of experiment [1]: Quantitative High-Throughput drug screen in 47 multiple myeloma cell lines against the NCATS MIPE library collection: KHM11_PLB cell viability assay (AID 1918962). Also: nearly all actives have a fitted effect of over 35% in size. In short, it runs like this: (§1)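 Luminescent ATP measurement with CellTiter-Glo gives viability, scaled between DMSO-only wells (100%) and media-only wells (0%). Cells, 500 per well, faced library compounds for 48 hours at 37C.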

A short description of experiment [2]: Quantitative High-Throughput drug screen in 47 multiple myeloma cell lines against the NCATS MIPE library collection: JIM3_ECACC cell viability assay (AID 1918963; also: nearly all actives have a fitted effect of over 35% in size). In short, it runs like this: as §1
The nature of experiment [3]: Quantitative High-Throughput drug screen in 47 multiple myeloma cell lines against the NCATS MIPE library collection: JIM1_ECACC cell viability assay (AID 1918964). In short, it runs like this: (§2)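 Relative luminescence from CellTiter-Glo served as the viability signal, referenced to DMSO-treated (100%) and cell-free medium (0%) controls. Treatment lasted 48 hours at 37C with 500 cells per well.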

Experiment [4] can be described thus: Quantitative High-Throughput drug screen in 47 multiple myeloma cell lines against the NCATS MIPE library collection: H1112_PLB cell viability assay (AID 1918967; also: nearly all actives have a fitted effect of over 30% in size). In outline: as §2
The nature of experiment [5]: Quantitative High-Throughput drug screen in 47 multiple myeloma cell lines against the NCATS MIPE library collection: KMS27_JCRB cell viability assay (AID 1918970). Also: nearly all actives have a fitted effect of over 30% in size. To be noted: KMS27 myeloma cells, CellTiter-Glo ATP viability, 48 h; viability (% of DMSO): at 45.8 µM (top of the series). In outline:
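ATP-based viability (CellTiter-Glo luminescence) is measured in cells treated 48 h with approved and investigational drugs at 37 °C. Controls are DMSO-only wells for full viability and media-only wells for none.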

Experiment [6] can be described thus: Quantitative High-Throughput drug screen in 47 multiple myeloma cell lines against the NCATS MIPE library collection: KMS12PE_JCRB cell viability assay (AID 1918972). Also: nearly all actives have a fitted effect of over 30% in size. In short, it runs like this:
(§3)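 Steps: seed 500 cells per well; pin-transfer MIPE 4.0 library; incubate 48 h at 37C, 5% CO2, humidified; add CellTiter-Glo, 5 min room temperature; read luminescence.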

A short description of experiment [7]: Quantitative High-Throughput drug screen in 47 multiple myeloma cell lines against the NCATS MIPE library collection: INA6_PLB cell viability assay (AID 1918965; also: nearly all actives have a fitted effect of over 55% in size). In short, it runs like this: as §3
Experiment [8] can be described thus: Quantitative High-Throughput drug screen in 47 multiple myeloma cell lines against the NCATS MIPE library collection: Karpas25_ECACC cell viability assay (AID 1918968; also: nearly all actives have a fitted effect of over 35% in size). In outline: as §2
Experiment [9] is described as follows: Quantitative High-Throughput drug screen in 47 multiple myeloma cell lines against the NCATS MIPE library collection: JJN3_DSMZ cell viability assay (AID 1918966; also: nearly all actives have a fitted effect of over 50% in size). In short, it runs like this: as §2
A short description of experiment [10]: Quantitative High-Throughput drug screen in 47 multiple myeloma cell lines against the NCATS MIPE library collection: KMS12BM_JCRB cell viability assay (AID 1918971). Also: nearly all actives have a fitted effect of over 35% in size. In short, it runs like this: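 We plated 500 myeloma cells per well, pinned in MIPE 4.0 compounds, and incubated for 48 hours at 37C. ATP was then quantified with CellTiter-Glo, with DMSO and media-only wells defining 100% and 0%.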
Potency is read from the fitted curve at half-maximal effect.

In the case of `CC(C)[C@H](O)C(=O)N[C@@H](C)C(=O)N[C@@H]1C(=O)N(C)CCc2ccccc21`, the Potency result in experiment [1], in experiment [2], in experiment [3], in experiment [4], in [5] and in experiment [6] was “inactive” throughout.
`COc1ccc(-c2cc3nccn3c(Nc3ncccc3C(N)=O)n2)cc1OC`: the Potency was 0.833 µM (active) in [1]; 1.05 µM (active) in experiment [2]; 0.372 µM (active) in [3]; 0.187 µM (active) in experiment [7]; 5.9 µM (active) in experiment [4]; 1.48 µM (active) in experiment [8].
In the case of `C[C@@H]1O[C@@H](O[C@H]2CC[C@@]3(C)[C@H](CC[C@@H]4[C@H]3C[C@@H](O)[C@]3(C)[C@@H](C5=CC(=O)OC5)CC[C@]43O)C2)C[C@H](O)[C@@H]1O[C@H]1C[C@H](O)[C@H](O[C@H]2C[C@H](O)[C@@H](O)[C@@H](C)O2)[C@H](C)O1` (stereo in doubt), the Potency was 0.152 µM (active) in experiment [1]; 0.191 µM (active) in experiment [2]; 0.0679 µM (active) in experiment [3]; 0.171 µM (active) in experiment [7]; 0.34 µM (active) in [9]; 0.34 µM (active) in experiment [4]. Moreover, the Potency in [8] is 0.241 µM (active); in [5], 0.0959 µM (active); in experiment [10] it was 0.215 µM (active); in [6], 0.054 µM (active).
In the case of `CN1CCC(COc2cnc(-c3cccc(Cn4nc(-c5cccc(C#N)c5)ccc4=O)c3)nc2)CC1`, the Potency was 8.33 µM (active) in experiment [1]; 0.372 µM (active) in experiment [2]; 0.418 µM (active) in experiment [7]; 0.0332 µM (active) in experiment [9]; 0.118 µM (active) in [4]; 0.0743 µM (active) in experiment [8]. The Potency in experiment [10] is 13.2 µM (active).
As for `CC(C)Oc1cc(Nc2nc(N[C@@H](C)c3ccc(F)cn3)ncc2Cl)[nH]n1`, the Potency is 10.5 µM (active) in experiment [1]; 8.33 µM (active) in experiment [2]; 20.9 µM (active) in experiment [3]; 7.43 µM (active) in experiment [7]; 20.9 µM (active) in experiment [9]; 10.5 µM (active) in experiment [8]. Further, the Potency in experiment [5] was 20.9 µM (active); in experiment [6] it was 23.5 µM (active).
Regarding `O=C(Nc1ncc(SCCN2CCCC2)s1)[C@]1(c2ccc(S(=O)(=O)C3CC3)cc2)C[C@@H]1C1CCCCC1`, the Potency in experiment [1] was 16.6 µM (active); in experiment [2], 20.9 µM (active); in [3] it was 6.62 µM (active); in [7] it was 16.6 µM (active); in [9] it was 16.6 µM (active); in [4] it was 23.5 µM (active). Besides, the Potency in experiment [8] is 18.7 µM (active); in experiment [5], 7.43 µM (active); in [10] it was 23.5 µM (active); in [6], 5.26 µM (active).
Regarding `COc1c(C)cnc(Cn2cnc3c(Cl)nc(N)nc32)c1C`, the Potency was 0.105 µM (active) in experiment [1]; 0.148 µM (active) in experiment [2]; 0.148 µM (active) in [7]; 0.166 µM (active) in experiment [9]; 0.132 µM (active) in experiment [4]; 0.209 µM (active) in [8]. Moreover, the values for the Potency in experiment [5] and in [10] were 0.209 µM (active) and 0.187 µM (active), respectively.
`CN1N=C(N)c2cn([C@@H]3O[C@H](COP(=O)(O)O)[C@@H](O)[C@@H]3O)c3ncnc1c23`: the Potency in experiment [1] is 0.372 µM (active); in experiment [2], 0.469 µM (active); in [9], 2.96 µM (active); in experiment [4], 0.526 µM (active); in experiment [8] it was 0.372 µM (active); in experiment [5], 0.0662 µM (active). Also, the Potency in experiment [10] was 6.62 µM (active).
For the compound `CCCCC[C@H](O)C=C[C@H]1[C@H](O)CC(=O)[C@H]1CC=CCCCC(=O)O`, the Potency in experiment [1] is 5.9 µM (active); in experiment [2], 20.9 µM (active); in experiment [7], 18.7 µM (active); in [8], 20.9 µM (active); in [10], 20.9 µM (active). Besides, the Potency entry in [5] and in experiment [6] was “inactive” in each case.
Take `CC(=O)NCCC(=O)N[C@@H](CCC(N)=O)C(=O)N[C@@H](CO)C(=O)N[C@@H](CCC(N)=O)C(=O)N[C@@H](CCC(N)=O)C(=O)N[C@H](C(=O)N[C@@H](Cc1ccccc1)C(=O)N[C@]1(C)CCCCCCC=CCCC[C@@](C)(C(=O)N[C@@H](CCC(N)=O)C(=O)N[C@@H](CC(N)=O)C(N)=O)NC(=O)[C@H](CC(C)C)NC(=O)[C@H](CC(C)C)NC(=O)[C@@H](CCCNC(=N)N)NC(=O)[C@H](Cc2c[nH]c3ccccc23)NC(=O)[C@H](CC(C)C)NC(=O)[C@H](CC(N)=O)NC1=O)[C@H](C)O`: the Potency in [1] is 18.7 µM (active); in [2], 20.9 µM (active); in [7], 20.9 µM (active); in experiment [9] it was 14.8 µM (active); in experiment [8], 26.4 µM (active); in experiment [10] it was 9.35 µM (active). Moreover, the Potency entry in experiment [6] is “inactive”.
`Cc1ccc(S(=O)(=O)Nc2nc3ccccc3nc2Nc2ccc3nsnc3c2)cc1`: the Potency in [1] was 0.575 µM (active); in experiment [2], 1.82 µM (active); in [7], 1.29 µM (active); in experiment [9] it was 1.44 µM (active); in experiment [8], 0.645 µM (active); in experiment [5], 0.162 µM (active). Besides, the Potency in experiment [10] was 11.5 µM (active); in experiment [6], 0.407 µM (active).
With `CC[C@H](C)C(=O)O[C@H]1C[C@H](O)C=C2C=C[C@H](C)[C@H](CC[C@@H](O)C[C@@H](O)CC(=O)O)[C@H]21`, the Potency entry in experiment [1], in experiment [2], in [7], in [9], in experiment [4] and in experiment [8] was “inactive” each time. For the same compound, the Potency result in experiment [10] and in experiment [6] was “inactive” each time.
Consider `Cc1c(C(=O)Nc2ccc(N3C[C@@H](C)O[C@@H](C)C3)nc2)cccc1-c1ccc(OC(F)(F)F)cc1`, for which the Potency in experiment [1] was 6.62 µM (active); in experiment [9], 14.8 µM (active); in experiment [4], 7.43 µM (active); in experiment [8] it was 4.18 µM (active); in experiment [10], 18.7 µM (active). In experiment [2], the Potency result was “inactive”.
Take `C=C1c2cccc(O)c2C(O)=C2C(=O)[C@@]3(O)C(O)=C(C(N)=O)C(=O)[C@@H](N(C)C)[C@@H]3[C@@H](O)[C@H]12`: the Potency result in [1], in experiment [5] and in experiment [6] was “inactive” each time. Further, the Potency in experiment [2] was 16.6 µM (active); in experiment [7] it was 13.2 µM (active); in experiment [4] it was 11.8 µM (active); in experiment [8], 14.8 µM (active).
In the case of `Fc1ccc(CNc2ncnc3ccc(F)cc23)cc1`, the Potency was 8.33 µM (active) in experiment [1]; 11.8 µM (active) in experiment [2]; 8.33 µM (active) in [7]; 13.2 µM (active) in [4]; 3.72 µM (active) in [8]; 3.72 µM (active) in [10]. The Potency in experiment [6] is 4.69 µM (active).
`COc1cc2ncn(-c3cc(OCc4ccccc4S(C)(=O)=O)c(C#N)s3)c2cc1OC`: the Potency result in experiment [1], in [2], in experiment [5] and in [6] was “inactive” each time. Besides, the Potency in experiment [4] was 3.72 µM (active).
On to `O=C(NCCCCN1CCOCC1)c1cc2ccccc2o1`, for which the Potency result in [1], in [2], in [9], in experiment [4], in experiment [5] and in experiment [6] was “inactive” each time. In addition, the Potency in [10] was 0.0743 µM (active).
